# About 4,300 (8.3%) of roughly 52,000 compounds were called active. The sample as a whole holds a higher share of actives than the screen did. A number with no mark means an inactive call. Cut-off read from the data, not from the text of the source: active = survival mostly below about 52% (no sharp cut-off); inactive = mostly above about 56%.
# Tested on: DeltatarO mutant
# Test: growth inhibition of S. aureus wild type versus tarO mutant, primary screen, teichoic acid synthesis inhibitors, RN4220, OD600 (AID 463173)
# Settings: OD600, 18 h, stronger effect = lower value, screened at 18.75 µg/mL (by protocol)
row,SMILES,survival
1,CC(C)C(=O)Nc1c(C(=O)N2CCN(c3ccccc3F)CC2)oc2ccccc12,58%
2,Cc1nc2sccn2c(=O)c1S(=O)(=O)Nc1cc(Cl)ccc1O,51%
3,CCSc1ncc(Cl)c(C(=O)Nc2nnc(CC)s2)n1,72%
4,NC(=O)CN1C(=O)C2(SCC(=O)N2c2cccc(F)c2)c2ccccc21 (configuration not stated),78%
5,COc1ccc(N(CC(=O)Nc2cc(Cl)ccc2C)S(=O)(=O)c2c(C)noc2C)cc1,51%
6,CCN(C(=O)C1CCCN(c2ncnc3c2nc2n3CCCCC2)C1)c1cccc(Cl)c1 (configuration not stated),82%
7,CCCC1=Nc2cc(C(=O)NCCc3ccc(OC)cc3OC)ccc2Sc2ccccc21,99%
8,COc1ccc(CN2CCc3nc(N4CCN(c5ccc(F)cc5)CC4)ncc3C2)c(OC)c1OC,119%
9,COC(=O)C(C)(C)Sc1nnc2c(n1)[nH]c1c(C)cc(C)cc12,55%
10,COc1ccccc1NC(=O)c1ccc(C)o1,61%
11,CC1(C)Oc2ccc(C(=O)Nc3ccccc3)cc2N(CC(=O)N2CCCC2)C1=O,103%
12,COc1cccc(Nc2nc(-c3ccccc3)c3cc(C)ccc3n2)c1,12% (active)
13,O=C(Nc1nnc(S(=O)(=O)N2CCCCC2)s1)c1ccccc1Br,61%
14,COc1ccc2nc(NC(=O)c3nc(S(=O)(=O)Cc4ccccc4)ncc3Cl)sc2c1,77%
15,CCOC(=O)c1ccc(NC(=O)c2nc(S(=O)(=O)Cc3ccccc3)ncc2Cl)cc1,-2% (active)
16,CCCc1cc(=O)[nH]c(Nc2ccc(C)c(O)c2)n1,57%
17,CCOC(=O)c1c(C)oc2ncnc(Nc3cccc(C(F)(F)F)c3)c12,105%
18,Cc1cccc(OCc2nnc(SC(C)C(=O)O)n2Cc2ccccc2)c1 (configuration not stated),103%
19,CCOC(=O)CSc1nc2sc3c(c2c(=O)n1-c1ccc(OC)cc1)CC(C(C)C)OC3 (configuration not stated),73%

row,SMILES,survival
1,O=C(CN(c1cc(C(F)(F)F)ccc1Cl)S(=O)(=O)c1ccccc1)NCCc1ccccc1,66%
2,COC(=O)c1ccc([C@H]2Nc3ccc(S(=O)(=O)Nc4ccc(C)cc4)cc3[C@H]3C=CC[C@H]32)cc1,60%
3,C=CCc1c(C)[nH]c2ccccc2c1=O,98%
4,CS(=O)(=O)N1CCc2cc(C(=O)Nc3cccc(F)c3)ccc21,68%
5,CC1CCN(c2nc(-c3ccc(Br)cc3)nc3ccccc23)CC1,82%
6,Cc1cccc(NC(=O)c2c(NC(=O)c3ccco3)sc3c2CCC(C(C)(C)C)C3)c1 (configuration not stated),85%
7,COc1ccc(S(=O)(=O)N2CCN(c3cccc(C)c3C)CC2)c2ccccc12,152%
8,CCc1ccc(-n2nc(CO)c(C(=O)NCCCCc3ccccc3)n2)cc1,47%
9,CCN(c1ccccc1)c1ncnc2c1cnn2-c1ccc(OC)cc1,52% (active)
10,Cc1ccc(-c2nc(S(=O)(=O)c3ccc(C)cc3)c(N3CCN(c4ccccc4)CC3)o2)cc1,97%
11,Cc1ccc2c(c1)C(C)(c1ccccc1)CC(C)(C)N2C(=O)c1ccc(F)cc1 (configuration not stated),-4% (active)
12,Cc1ccc(C(=O)Nc2cccc(C(=O)O)c2)cc1S(=O)(=O)N1CCCC1,81%
13,O=C1OC(C(=O)Nc2cccc(Br)c2)Cc2ccccc21 (configuration not stated),54%
14,O=C(CCCCn1c(=O)c2ccccc2n(Cc2ccccc2F)c1=O)NCc1ccccc1Cl,97% (active)
15,CCOC(=O)c1c(-c2ccc(C)cc2)csc1NC(=O)c1cc(=O)c2cc(C)ccc2o1,42% (active)
16,O=c1cc(-c2ccccc2)n2c(SCc3cccc([N+](=O)[O-])c3)nnc2[nH]1,69%
17,CCOC(=O)c1c(-c2ccccc2)oc2cc(Br)c(OCc3ccccc3)cc12,36% (active)
18,Cc1cc(C)c(NC(=O)Nc2ccc3snnc3c2)c(C)c1,118%
19,CCOc1ccc(NC(=O)CSc2ccc(-c3sc(-c4ccccc4)nc3C)nn2)cc1,15% (active)

row,SMILES,survival
1,Cc1ccc(N2CC(C(=O)NCc3nnnn3-c3ccc(C)c(C)c3)CC2=O)cc1 (configuration not stated),69%
2,COc1ccccc1N1CCN(c2ncnc3c2c(-c2ccccc2)cn3-c2cccc(C)c2)CC1,70%
3,COc1cc2[nH]c(=O)c(C(=O)NC3CCCC3)c(O)c2cc1OC,98%
4,CC(=O)Nc1cc(C(=O)NCc2ccc(C)cc2)ccc1Sc1ccc(C)cc1,96%
5,COc1ccc(C2c3c(oc4ccccc4c3=O)C(=O)N2Cc2ccc3c(c2)OCO3)cc1 (configuration not stated),71%
6,C=Cn1c(=N)n(C)c2ccccc21,70%
7,CCOc1ccc(S(=O)(=O)Nc2ccc(OC)c(Cl)c2)c2cccnc12,70%
8,CC(=O)Nc1ccc(NC(=O)c2cc3c(=O)n(Cc4cccnc4)ccc3nc2C)cc1,57%
9,O=C(CSc1nc(O)cc(=O)[nH]1)Nc1ccccc1,82%
10,COC(=O)c1c(NC(=O)CCCOc2ccc(C(C)(C)C)cc2)sc2c1CCC(C)C2 (configuration not stated),28% (active)
11,CCOC(=O)c1cnc(-c2ccccc2)nc1Nc1ccc(C)cc1,90%
12,O=C1CN(C(=O)C2CCCCC2)C(c2ccccc2)c2cc(F)ccc2N1 (configuration not stated),70%
13,COc1ccc(S(=O)(=O)c2c(O)c3ccc(C(=O)NCc4ccc(Cl)cc4)cc3[nH]c2=O)cc1,89%
14,COc1cc(Cl)c(C)cc1NC(=O)c1ccc2c(SCC(=O)O)c3c(nc2c1)CCCC3,41% (active)
15,O=C(Cn1c(=O)c(C(F)(F)F)nc2ccccc21)Nc1cccc(Br)c1,99%
16,COC(=O)NCc1c(C)nn(-c2ccccc2)c1-n1cccc1,96%
17,CCCCCn1c(=N)c(S(=O)(=O)c2ccc(C)cc2)cc2c(=O)n3cc(C)ccc3nc21,84%
18,CCOC(=O)c1cc(OC(=O)c2cc(OC)cc(OC)c2)n(-c2ccccc2)n1,62%
19,Cc1cc(N)cc(C(=O)O)c1O,104%

# From PubChem BioAssay AID463173 (ICCB-Longwood Screening Facility, Harvard Medical School, 2010)
